High-throughput results (PubChem BioAssay)
This is a sample that favours compounds with a hit; in the whole collection about 0.65% have one here.
PrP 5UTR inh: suppresses PrP 5' UTR mRNA reporter expression; cell-based PrP 5' UTR mRNA reporter, plate reader; AID 488862; inhibition, % (test concentration not listed); 340,000 compounds, 0.35% hits; in the data active means inhibition above about 52%
BH1578 lux ind: induces V. cholerae light production without autoinducers; V. cholerae BH1578 lux reporter, luminescence, 6 h; activation, % at 18.7 µM; 350,000 compounds, 0.16% hits; in the data active means activation mostly above about 9.7%, no sharp cut-off; inconclusive means no clear call, values can overlap the other calls; inactive means mostly below about 3.7%
Yp Topo-I inh: inhibitors of Yersinia pestis topoisomerase I. activity, % at 10 µM. 360,000 compounds, 0.064% hits. Y. pestis Topo-I cleavage product accumulation, plate reader; in the data active means activity above about 50%, passing the limit was not always enough; inconclusive means no clear call, values can overlap the other calls
TcdB inh: TcdB glycohydrolase inhibition. TcdB glycohydrolase enzymatic assay, plate reader. inhibition, % at 9.99 µM. 350,000 compounds, 0.24% hits. AID 652162; in the data active means inhibition above about 10%
UGM FP inh: inhibitors of M. tuberculosis UDP-galactopyranose mutase. purified UGM, fluorescence polarization probe displacement. P9WIQ1. inhibition, % at 10 µM. 320,000 compounds, 0.06% hits. AID 504406; in the data active means inhibition above about 10%, passing the limit was not always enough; inconclusive means no clear call, values can overlap the other calls
Target sequence (P9WIQ1 whole entry, looked up): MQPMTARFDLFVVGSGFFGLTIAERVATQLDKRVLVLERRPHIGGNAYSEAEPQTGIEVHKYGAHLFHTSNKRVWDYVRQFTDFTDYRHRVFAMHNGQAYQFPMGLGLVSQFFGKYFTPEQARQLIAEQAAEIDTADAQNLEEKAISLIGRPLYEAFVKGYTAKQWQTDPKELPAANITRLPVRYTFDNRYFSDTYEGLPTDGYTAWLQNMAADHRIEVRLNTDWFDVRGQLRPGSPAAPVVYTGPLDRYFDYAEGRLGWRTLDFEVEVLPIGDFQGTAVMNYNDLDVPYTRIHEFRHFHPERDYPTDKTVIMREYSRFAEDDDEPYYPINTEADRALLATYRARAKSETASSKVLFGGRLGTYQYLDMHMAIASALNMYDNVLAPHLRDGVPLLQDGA
PrP 5UTR single: prion 5' UTR mRNA inhibition, cherry-pick retest; 1,100 compounds, 48% hits; cell-based prion protein 5' UTR reporter, plate reader; inhibition, % at 2.5 µM; shares compounds with PrP 5UTR inh; in the data active means inhibition above about 54%; inconclusive means no clear call, values can overlap the other calls
Numbers stand for hits; i = inactive; ? = inconclusive; nt = not tested or not shown; + = active, no number.

SMILES | PrP 5UTR inh | BH1578 lux ind | Yp Topo-I inh | TcdB inh | UGM FP inh | PrP 5UTR single
CCCS(=O)(=O)N1CCCC(C(=O)NC2CCCC(C)C2C)C1 (stereo not given) | 86 | nt | i | nt | i | i
Cc1cccc(NC(=O)NCc2ccc3[nH]c(C)cc3c2)c1 | i | i | i | i | i | nt
C[C@H](CO)N1C[C@H](C)[C@@H](CN(C)Cc2ccccc2)Oc2ccc(NC(=O)C3CC3)cc2CC1=O | nt | nt | nt | i | nt | nt
O=C(Nc1ccc(F)cc1)N1CCCCN2[C@H](CO)[C@@H](c3ccc(-c4ccccc4F)cc3)[C@H]2C1 | nt | nt | nt | i | nt | nt
O=C(NCC1(c2ccccc2)CCCC1)C1(c2ccccc2)CCCC1 | i | i | 68 | nt | i | nt
C[C@@H]1CN([C@H](C)CO)C(=O)c2cc(/C=C/c3ccccc3)cnc2O[C@@H]1CN(C)S(C)(=O)=O | nt | nt | nt | i | nt | nt
c1ccc(-c2nn3c(C4CCCCC4)nnc3s2)nc1 | i | i | i | nt | i | nt
COc1ccc(OC)c2[nH]c(=O)c(CCNC(=O)COc3ccccc3)cc12 | 56.7 | i | i | nt | i | i
C[C@@H]1CN([C@@H](C)CO)C(=O)c2cc(NC(=O)c3ccccc3)ccc2O[C@@H](C)CCCCO[C@H]1CN(C)C(=O)Nc1ccccc1 | nt | nt | nt | i | nt | nt
CN1C(=O)c2cc(NC(=O)C3CCCCC3)ccc2OC[C@@H]2O[C@H](CC(=O)NCCc3ccncc3)CC[C@H]21 | nt | nt | nt | i | nt | nt
C=CCn1c(C)cc(C(=O)COC(=O)CCc2cc(OC)c(OC)c(OC)c2)c1C | i | i | i | 12 | i | nt
Cn1cnc2nc[nH]c2c1=O | 54.7 | i | i | i | nt | i
COc1ccc(/C=N/NC(=O)CSc2nnc(CCCc3ccc(OC)c(C)c3)o2)cc1 | i | 33 | i | nt | i | nt
O=C(O)C[C@H]1C[C@H]2c3cc(NC(=O)c4ccc5c(c4)OCO5)ccc3O[C@H]2[C@H](CO)O1 | nt | nt | nt | i | nt | nt
COc1c(Br)cc(Br)cc1/C=N/n1c(C)nnc1C | i | 5.6 | i | nt | i | nt
Nc1cc(C(Cl)=C(Cl)Cl)c(S(N)(=O)=O)cc1S(N)(=O)=O | 64 | i | i | i | i | i
COc1ccc(C(=O)OCC(=O)c2ccc(F)cc2)cc1OC | i | i | i | i | i | nt
CC(=O)Nc1ccc(S(=O)(=O)Nc2cc3c(cc2C(C)=O)OCO3)cc1 | i | i | i | i | i | nt
COc1ccc(Cc2cnc(N)s2)cc1 | 77 | i | i | i | i | i
CCOc1ccc(-c2cnc3ccccc3n2)cc1 | 60 | i | i | i | i | ?
COc1ccccc1S(=O)(=O)Nc1ccc2c(c1)OC[C@@H](C)NC[C@H](C)[C@H](OC)CN(C)C2=O | nt | nt | nt | i | nt | nt
O=C(C[C@@H]1CC[C@@H](NC(=O)c2ccncc2)[C@H](CO)O1)Nc1ccc(-c2ccccc2)cc1 | nt | nt | nt | i | nt | nt
N/C(=N\OCc1ccc([N+](=O)[O-])cc1)c1ccccn1 | 85 | nt | nt | nt | i | 80
COc1ccc(NC(=O)CN2C(=O)NC(C)(c3ccc(C)cc3)C2=O)c([N+](=O)[O-])c1 (stereo not given) | i | i | i | i | i | nt
CC(=O)N1CC2(C1)[C@H](c1ccc(-c3ccccc3C)cc1)[C@H](CO)N2C(C)=O | nt | nt | nt | i | nt | nt
SMILES | PrP 5UTR inh | BH1578 lux ind | Yp Topo-I inh | TcdB inh | UGM FP inh | PrP 5UTR single
C[C@@H]1CN([C@@H](C)CO)C(=O)c2cc(C#CCN(C)C)cnc2O[C@H]1CN(C)S(=O)(=O)c1ccccc1 | nt | nt | nt | i | nt | nt
C=CCCC1(CC(C)C)C(=O)NC(=S)NC1=O | 90.8 | i | i | i | nt | i
CN1C(=O)c2cc(NC(=O)NC3CCCC3)ccc2OC[C@@H]2O[C@@H](CC(=O)NCC3CC3)CC[C@@H]21 | nt | nt | nt | i | nt | nt
CCN(CC)Cc1cc(C(C)(C)C)cc(N2CCOCC2)c1O | 73.1 | nt | i | i | nt | i
O=C1c2cccc3cc([N+](=O)[O-])cc(c23)C(=O)N1CCN1CCCC1 | 90.3 | i | i | i | nt | 81.7
CCCNC(=O)N1C[C@H]2[C@@H](c3ccccc31)[C@@H](CO)N2CC1CCCC1 | nt | nt | nt | i | nt | nt
Cc1cc([N+](=O)[O-])c2ccccc2[n+]1[O-] | 87.4 | i | i | nt | i | 97.7
C[C@@H]1CN([C@@H](C)CO)C(=O)Cc2cc(NS(=O)(=O)c3cccs3)ccc2O[C@H]1CN(C)C(=O)Nc1ccc(C(F)(F)F)cc1 | nt | nt | nt | i | nt | nt
CCOC(=O)C1=C(C)NC2=C(C(=O)CCC2)C1c1coc2ccccc2c1=O (stereo not given) | i | i | i | i | i | nt
Cc1ccc2nc3sc(C(=O)N4CCOCC4)c(N)c3cc2c1 | 86 | i | i | nt | i | 69
COc1ccc(-c2noc(CCC(=O)Nc3ccc4c(c3)OCCO4)n2)cc1 | i | i | i | nt | i | nt
O=C(O)c1cc(S(=O)(=O)N2CCOCC2)c(Sc2ccccn2)cc1Sc1ccccn1 | 69 | i | i | nt | nt | i
c1ccc(-c2cn3nc4c(nc3n2)CCCC4)cc1 | 67 | i | i | nt | ? | i
O=C1NC(Cc2ccc(O)cc2)c2nc3ccc(Br)cc3c(=O)n2-c2cc3ccccc3cc21 (stereo not given) | nt | i | i | i | nt | nt
C[C@H](CO)N1C[C@H](C)[C@@H](CN(C)C(=O)c2cccc(F)c2)Oc2ncc(-c3ccncc3)cc2C1=O | nt | nt | nt | i | nt | nt
COc1ccc(-c2nsc3c(N4CCCCC4C)ncnc23)cc1 (stereo not given) | 87.3 | i | i | i | i | 82.7
COC(=O)C1=C(C(=O)OC)SC2(S1)C(C(=O)OC)=C(C(=O)OC)Sc1c2ssc1=O | 75 | i | i | i | nt | 72
Cc1ccc(-c2noc(CCC(=O)Nc3ccc4c(c3)OCO4)n2)cc1 | 60 | i | i | nt | i | i
COc1ccc(-c2nsc3c(N4CCCCC4)ncnc23)cc1 | 72.2 | i | i | nt | i | 70.0
C[C@@H]1CCCCO[C@@H](CN(C)Cc2ccc(Cl)c(Cl)c2)[C@@H](C)CN([C@@H](C)CO)C(=O)c2cc(NC(=O)c3ccccc3)ccc2O1 | nt | nt | nt | i | nt | nt
N#CC1=C2N=C(N)c3ccccc3N2C2=C(C(=O)CCC2)C1c1cccc(Cl)c1 (stereo not given) | 70.1 | i | i | i | i | i
Cc1cc(/C=N/Nc2ncnc(N)c2[N+](=O)[O-])c(C)n1-c1ccccc1 | 77 | i | i | i | i | 78
O=C(COC(=O)/C=C/c1ccccc1)NC1CCCCC1 | i | i | i | i | i | nt
COc1ccc(CN(C)C[C@H]2OCCCC[C@@H](C)Oc3ccc(NS(=O)(=O)c4ccc(C)cc4)cc3C(=O)N([C@H](C)CO)C[C@H]2C)cc1 | nt | nt | nt | i | nt | nt
OCC1=C[C@@H](O)[C@@H]2C=CO[C@@H](O[C@@H]3O[C@H](CO)[C@@H](O)[C@H](O)[C@H]3O)[C@H]12 | 65.4 | i | i | i | i | i
SMILES | PrP 5UTR inh | BH1578 lux ind | Yp Topo-I inh | TcdB inh | UGM FP inh | PrP 5UTR single
CCCn1c(=O)c(C(=O)Nc2cccc(C)c2)c(O)c2ccccc21 | i | i | i | i | i | nt
Cc1ccccc1S(=O)(=O)N1CC(=O)N2[C@H](C1)[C@H](c1ccc(C#CCN(C)C)cc1)[C@@H]2CO | nt | nt | nt | i | nt | nt
CCCNC(=O)N1CC[C@@H]2[C@H]1c1cc(-c3ccccc3)ccc1N(C)[C@H]2CO | nt | nt | nt | 12 | nt | nt
Nc1nc(=O)n(C2CC(O)C(CO)O2)cc1Cl (stereo not given) | nt | nt | nt | i | nt | nt
COCC(=O)N1CC2(C1)[C@@H](c1ccccc1)[C@@H](CO)N2Cc1ccccc1OC | nt | nt | nt | i | nt | nt
O=C(CCN1CCCCC1)NCC[C@@H]1CC[C@@H](NC(=O)c2ccc(F)cc2)[C@H](CO)O1 | nt | nt | nt | i | nt | nt
O=C(Nc1ccccc1Cl)c1ccc(C(=O)Nc2ccccc2Cl)cc1 | 75.6 | i | i | i | nt | i
COc1ccccc1NC(=O)N[C@H]1CC[C@@H](CC(=O)N2CCC(Cc3ccccc3)CC2)O[C@H]1CO | nt | nt | nt | i | nt | nt
